The values below come from paper PMC5540273 (PLoS ONE, 2017).
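Also: KINOMEscan kinase panel screen.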

For this test, the system named is T1, MEK4.
T1 construct: gene MAP2K4
The note with it: concentration: 1 μM, replicates: in singlicate; n = 1.
As for `O=C(Nc1cccc(-c2nn3ncccc3c2-c2ccnc(Nc3cccc(C(F)(F)F)c3)n2)c1)c1c(F)cccc1F` [GSK299495], the “%Inh” value is given as 29%. Under `O=C(c1ccc(-c2cc(-c3c[nH]nc3-c3ccccn3)ccn2)cc1)N1CCOCC1` [GW812171] stands 14%. On to `Cc1cccc(Cn2ccn3c(=O)cc(N4CCOCC4)nc23)c1` [GSK2297542], for which the “%Inh” value was found to be 23%. Under `NS(=O)(=O)c1cccc(-c2ccc3ncc(N4CCOCC4)nc3c2)c1` [GSK1535721] stands 23%.

Turning to `CCc1ccnc(/C=C/c2n[nH]c3cc(Sc4ccccc4C(=O)NC)ccc23)c1`, the “%Inh” value was 0%.

Regarding `O=c1cc(N2CCOCC2)nc2n(Cc3cccc(C(F)(F)F)c3)ccn12` [GSK2297543], the “%Inh” value amounted to 31%. Regarding `COC(=O)Nc1nc2cc(Oc3ccc(NC(=O)Nc4cc(F)ccc4F)cc3)ccc2[nH]1.Cl` [GW701424], the “%Inh” value is 15%. In the case of `NS(=O)(=O)CCc1cccc(Nc2nccc(-c3c(-c4cccc(NC(=O)c5c(F)cccc5F)c4)nn4ccccc34)n2)c1` [GSK336735], the “%Inh” value is listed as 36%. As for `O=C(NCCNc1ccnc(Nc2ccc(F)cc2)n1)c1cc2ccccc2s1` [GSK1379874], the “%Inh” value turned out to be 29%.

As for `CC(C)(C)n1cnc2c(N)ncnc21` [SKF-97359], the “%Inh” value is given as 0%. Under `COc1cc2c(cc1OC[C@@H](O)CO)ncc1c3ccc(C#N)cc3[nH]c21` stands 0%; under `O=C(NCCNc1ccnc(Nc2ccc(F)cc2)n1)Nc1ccccc1F` [GSK1379880], 26%; under `Fc1ccc(-c2ncn(CCCN3CCOCC3)c2-c2ccccn2)cc1` [SB-211742], 0%. Regarding `O=C(Nc1n[nH]c2cc(-c3cccc(F)c3)ccc12)C1CC1` [SB-735464], the “%Inh” value is 4%.

As to `Cc1nnc(-c2ccc(C)c(-c3ccc(C(=O)Nc4ccc(NS(C)(=O)=O)cc4)cc3)c2)o1` [GW702865], the “%Inh” value came to 0%. As for `CNc1ncnc2[nH]ncc12` [SKF-18355], the “%Inh” value stood at 18%. Regarding `Cc1cccc(-c2nc(-c3ccc(S(C)(=O)=O)cc3)sc2-c2ccncc2)c1`, the “%Inh” value was determined as 27%. For `Nc1nc(-c2ccc3c(N)n[nH]c3c2)cc(N2CCCC2)n1` [GSK2227430], the “%Inh” value was 0%. `Fc1ccc(-c2ncn(CCCN3CCOCC3)c2-c2cccnc2)cc1` [SB-211743]: the “%Inh” value was found to be 15%. For the compound `[2H]C([2H])(c1cccc(C(F)(F)F)c1C)n1ccn2c(=O)nc(N3CCOCC3)cc12` [GSK2336394], the “%Inh” value worked out at 35%. For the compound `c1ccc(-c2cc(-c3c[nH]nc3-c3ccccn3)ccn2)cc1` [GW576604], the “%Inh” value is reported as 16%.

As for `CCc1nc(-c2cccc(C)c2)c(-c2ccnc(NCc3ccccc3)c2)s1`, the “%Inh” value is 9%.

As for `Cn1ccc2ncnc(Oc3ccc(NC(=O)Nc4ccncc4)c(Cl)c3)c21`, the “%Inh” value was determined as 0%. As to `COCCNC(=O)c1ccc(-c2cc(C(=O)NC3CC3)cc(F)c2C)cc1` [GW868318], the “%Inh” value was determined as 34%.

As for `O=C1NC(=O)C(N2CCc3ccccc32)=C1c1cccc(Cl)c1` [SB-408010], the “%Inh” value is reported as 0%. Regarding `CN(C1=C(c2ccccc2)C(=O)NC1=O)c1ccccc1` [SB-334860], the “%Inh” value came out at 14%. Under `NCC(NC(=O)c1cc(-c2cn[nH]c2)c(-c2ccnc3[nH]ccc23)s1)c1ccccc1.O=C(O)C(F)(F)F.O=C(O)C(F)(F)F` (stereo not shown) [GSK1325775] stands 35%. Under `COc1ccc(Nc2nccc(N3CCC(NC(=O)Nc4cccc(C(C)=O)c4)C3)n2)cc1` (stereo not shown) [GSK1379731] stands 40%. Under `Cn1cc(-c2ccc3c(c2)CCN3C(=O)Cc2ccccc2Cl)c2c(N)ncnc21` [GSK2608885] stands 17%; under `O=c1cc(N2CCOCC2)nc2n(Cc3cccc(F)c3)ccn12` [GSK2297430], 0%; under `CN(C(=O)c1ccc(-c2cc(-c3c[nH]nc3-c3ccccn3)ccn2)cc1)C1CCOCC1` [GW810083], 0%. Turning to `CC(=O)Nc1ccc(COc2ccc(Nc3ccnc4cc(-c5ccccn5)ccc34)cc2)cc1.Cl` [GW440148], the “%Inh” value worked out at 0%.

Turning to `NS(=O)(=O)c1cccc(-c2ccc3nccc(-c4cccc(S(N)(=O)=O)c4)c3c2)c1` [GW867253], the “%Inh” value worked out at 15%.

`N#Cc1c(N2CCOCC2)sc(-c2ccn[nH]2)c1-c1ccc(Cl)cc1`: the “%Inh” value stood at 0%.
